Holding throughout (design): scale not given: direction of the effect not stated beside the values
For assay [1], the target named is Protein translocase subunit SecA (Escherichia coli (strain K12)) (UniProt P10408). Nature of the assay: Assay to Identify E. coli SecA ATPase Inhibitors. The class given is functional. Particulars: 30 µM.
In assay [2] the target is T1, Ubiquitin-activating enzyme e1, putative (Leishmania donovani (strain BPK282A1)) (UniProt E9BSI1).
T1 sequence (whole entry): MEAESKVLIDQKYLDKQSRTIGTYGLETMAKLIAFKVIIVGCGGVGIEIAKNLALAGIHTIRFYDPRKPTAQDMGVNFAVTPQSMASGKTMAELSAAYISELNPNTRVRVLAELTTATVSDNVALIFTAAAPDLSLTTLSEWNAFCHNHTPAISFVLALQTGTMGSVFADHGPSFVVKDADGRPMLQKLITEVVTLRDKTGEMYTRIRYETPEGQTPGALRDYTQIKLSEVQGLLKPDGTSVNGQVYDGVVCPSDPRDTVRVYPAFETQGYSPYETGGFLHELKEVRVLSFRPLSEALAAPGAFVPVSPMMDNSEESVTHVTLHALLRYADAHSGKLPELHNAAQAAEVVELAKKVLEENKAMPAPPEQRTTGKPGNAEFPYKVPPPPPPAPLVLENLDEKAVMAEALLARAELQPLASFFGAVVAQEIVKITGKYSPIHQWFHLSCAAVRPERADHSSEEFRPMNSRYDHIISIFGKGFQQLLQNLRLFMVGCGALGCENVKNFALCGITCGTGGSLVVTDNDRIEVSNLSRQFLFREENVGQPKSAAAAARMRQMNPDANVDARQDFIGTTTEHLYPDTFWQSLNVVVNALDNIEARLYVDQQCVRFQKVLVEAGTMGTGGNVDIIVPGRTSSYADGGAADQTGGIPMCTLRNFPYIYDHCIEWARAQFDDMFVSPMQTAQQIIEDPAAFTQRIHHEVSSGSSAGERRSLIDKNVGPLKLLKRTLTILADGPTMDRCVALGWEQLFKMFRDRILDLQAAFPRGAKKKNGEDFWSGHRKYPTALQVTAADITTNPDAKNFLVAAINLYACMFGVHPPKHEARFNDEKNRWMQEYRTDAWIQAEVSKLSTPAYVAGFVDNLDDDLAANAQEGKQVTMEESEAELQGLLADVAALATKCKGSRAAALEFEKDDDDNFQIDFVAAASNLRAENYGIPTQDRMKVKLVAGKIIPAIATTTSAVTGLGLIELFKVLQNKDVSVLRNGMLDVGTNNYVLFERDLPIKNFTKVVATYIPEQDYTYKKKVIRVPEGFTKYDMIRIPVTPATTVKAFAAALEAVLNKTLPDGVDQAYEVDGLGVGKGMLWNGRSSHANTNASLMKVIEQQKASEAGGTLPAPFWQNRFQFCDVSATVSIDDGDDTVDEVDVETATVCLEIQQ
Nature of the assay: Leishmania donovani Ubiquitin Activating Enzyme (LdE1). Type of assay: functional. Particulars: 30 µM.

In assay [3] the target is AMP-activated protein kinase, AMPK (Homo sapiens) (UniProt P54646+O43741+P54619+Q9UGJ0+Q9Y478+Q13131+Q9UGI9). Nature of the assay: AMP-dependent Kinase enzyme assay. An in vitro enzyme assay that detects ADP turnover that is directly proportional to AMPK activity. This uses naive AMPK that is activated during the assay with MK-8722. The class given is functional. Particulars: 30 µM.

Assay [4] concerns the target Sialic acid-binding Ig-like lectin 9 (Homo sapiens) (UniProt Q9Y336). Nature of the assay: Hs-Siglec9 ALPHAscreen SOP 20170721. Particulars: 10 µM.
In a further assay the test system is Trypanosoma cruzi. The assay is described as follows: Trypanosoma cruzi phosphomannomutase and mannose-1-phosphate guanylyltransferase assay. The class given is functional. Particulars: 10 µM.
In assay [5] the target is T2, Arginase-2, mitochondrial (Homo sapiens) (UniProt P78540).
T2 sequence (whole entry): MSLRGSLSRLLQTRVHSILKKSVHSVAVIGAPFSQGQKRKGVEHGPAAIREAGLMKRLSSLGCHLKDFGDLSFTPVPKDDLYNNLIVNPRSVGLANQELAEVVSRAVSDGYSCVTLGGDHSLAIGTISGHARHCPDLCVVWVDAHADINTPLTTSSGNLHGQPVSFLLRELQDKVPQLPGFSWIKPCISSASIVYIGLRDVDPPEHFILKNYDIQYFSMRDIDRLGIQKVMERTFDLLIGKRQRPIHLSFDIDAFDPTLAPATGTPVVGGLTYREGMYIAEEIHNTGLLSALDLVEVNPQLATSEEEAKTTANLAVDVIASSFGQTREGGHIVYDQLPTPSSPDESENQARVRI
Nature of the assay: in vitro enzyme assay to detect the production of urea directly proportional to the activity of Arginase II. Also: in the data most compounds retested in dose-response had high values. Conditions: 33.3 µM. The class given is functional.

The target in assay [6] is T3, Proteasome subunit beta (Trypanosoma cruzi) (UniProt O96673).
T3 sequence (whole entry): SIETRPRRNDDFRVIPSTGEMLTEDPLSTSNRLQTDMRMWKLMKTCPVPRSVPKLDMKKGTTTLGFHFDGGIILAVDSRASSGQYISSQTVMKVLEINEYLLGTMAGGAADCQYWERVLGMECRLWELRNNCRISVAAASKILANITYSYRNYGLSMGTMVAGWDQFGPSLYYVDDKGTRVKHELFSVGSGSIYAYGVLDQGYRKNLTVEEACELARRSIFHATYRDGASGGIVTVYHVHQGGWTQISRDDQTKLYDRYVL
The assay is described as follows: Trypanosoma cruzi proteasome chymotrypsin-like activity (TcProtChymo) assay. Also: in the data most compounds retested in dose-response had high values. The class given is functional. Conditions: 9.37 µM.

The species entered for another assay is Homo sapiens. The assay is described as follows: To identify inhibition of the IFN signalling (Jak-Stat) pathway via expression of an eGFP reporter gene under the control of an IFN-stimulated response element (ISRE) containing MxA promoter. Particulars: 30 µM. The class given is functional. Background: A reporter such as luciferase makes a cellular process visible.

Assay [7] deals with T4, Tyrosyl-tRNA synthetase, putative (Trypanosoma cruzi (strain CL Brener)) (UniProt Q4DSP6).
T4 sequence (whole entry): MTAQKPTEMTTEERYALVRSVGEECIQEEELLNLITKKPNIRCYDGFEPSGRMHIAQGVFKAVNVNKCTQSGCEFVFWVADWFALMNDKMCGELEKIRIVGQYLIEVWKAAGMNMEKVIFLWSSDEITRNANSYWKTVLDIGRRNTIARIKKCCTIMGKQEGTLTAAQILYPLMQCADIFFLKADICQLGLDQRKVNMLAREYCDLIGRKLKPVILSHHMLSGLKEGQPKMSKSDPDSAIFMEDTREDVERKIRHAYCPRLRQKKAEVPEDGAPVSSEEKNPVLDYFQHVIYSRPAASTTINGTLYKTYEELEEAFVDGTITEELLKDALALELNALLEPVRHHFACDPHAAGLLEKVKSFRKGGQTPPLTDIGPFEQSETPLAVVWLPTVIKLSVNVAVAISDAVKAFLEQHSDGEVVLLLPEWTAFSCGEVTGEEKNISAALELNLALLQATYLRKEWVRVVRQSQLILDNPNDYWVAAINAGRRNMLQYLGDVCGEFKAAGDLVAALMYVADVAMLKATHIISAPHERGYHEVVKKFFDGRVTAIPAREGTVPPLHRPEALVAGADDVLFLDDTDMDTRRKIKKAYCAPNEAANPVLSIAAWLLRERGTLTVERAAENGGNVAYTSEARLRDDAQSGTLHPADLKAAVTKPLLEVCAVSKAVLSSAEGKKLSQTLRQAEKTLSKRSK
Nature of the assay: Trypanosoma cruzi tyrosyl tRNA synthetase (TcYRS) _High Tyrosine SOP. Also: in the data most compounds retested in dose-response had high values. Type of assay: functional. Particulars: 30 µM.

The target of assay [8] is T4, Tyrosyl-tRNA synthetase, putative (Trypanosoma cruzi (strain CL Brener)). The assay is described as follows: Trypanosoma cruzi tyrosyl tRNA synthetase (TcYRS) SOP. Type of assay: functional. Particulars: 30 µM.
Assay [9] concerns the target Chromo domain-containing protein 1 (Saccharomyces cerevisiae (strain ATCC 204508 / S288c) (Baker's yeast)) (UniProt P32657). Nature of the assay: ScCHD-1 Enzyme Inhibition Assay. Also: in the data most compounds retested in dose-response had high values. Conditions: 30 µM. The class given is functional.

Molecules are shown by their SMILES. For some of these results: Potency and affinity values are given separately.

Chain of Sialic acid-binding Ig-like lectin 9 (Homo sapiens) (Q9Y336 whole entry): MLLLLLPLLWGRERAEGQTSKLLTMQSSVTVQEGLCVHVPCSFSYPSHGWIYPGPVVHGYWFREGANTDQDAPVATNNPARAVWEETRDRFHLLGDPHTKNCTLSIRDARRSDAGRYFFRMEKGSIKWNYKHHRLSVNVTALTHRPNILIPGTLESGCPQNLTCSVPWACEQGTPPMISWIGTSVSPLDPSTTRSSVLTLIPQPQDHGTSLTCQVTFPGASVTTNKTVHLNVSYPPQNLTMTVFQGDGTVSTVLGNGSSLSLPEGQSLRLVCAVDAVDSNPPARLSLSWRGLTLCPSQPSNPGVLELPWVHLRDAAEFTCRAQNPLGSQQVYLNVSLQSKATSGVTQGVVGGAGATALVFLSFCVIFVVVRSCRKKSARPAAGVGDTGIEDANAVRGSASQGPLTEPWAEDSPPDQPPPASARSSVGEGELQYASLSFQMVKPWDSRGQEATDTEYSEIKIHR
Chain of Chromo domain-containing protein 1 (Saccharomyces cerevisiae (strain ATCC 204508 / S288c) (Baker's yeast)) (P32657 whole entry, the tested form may be a part): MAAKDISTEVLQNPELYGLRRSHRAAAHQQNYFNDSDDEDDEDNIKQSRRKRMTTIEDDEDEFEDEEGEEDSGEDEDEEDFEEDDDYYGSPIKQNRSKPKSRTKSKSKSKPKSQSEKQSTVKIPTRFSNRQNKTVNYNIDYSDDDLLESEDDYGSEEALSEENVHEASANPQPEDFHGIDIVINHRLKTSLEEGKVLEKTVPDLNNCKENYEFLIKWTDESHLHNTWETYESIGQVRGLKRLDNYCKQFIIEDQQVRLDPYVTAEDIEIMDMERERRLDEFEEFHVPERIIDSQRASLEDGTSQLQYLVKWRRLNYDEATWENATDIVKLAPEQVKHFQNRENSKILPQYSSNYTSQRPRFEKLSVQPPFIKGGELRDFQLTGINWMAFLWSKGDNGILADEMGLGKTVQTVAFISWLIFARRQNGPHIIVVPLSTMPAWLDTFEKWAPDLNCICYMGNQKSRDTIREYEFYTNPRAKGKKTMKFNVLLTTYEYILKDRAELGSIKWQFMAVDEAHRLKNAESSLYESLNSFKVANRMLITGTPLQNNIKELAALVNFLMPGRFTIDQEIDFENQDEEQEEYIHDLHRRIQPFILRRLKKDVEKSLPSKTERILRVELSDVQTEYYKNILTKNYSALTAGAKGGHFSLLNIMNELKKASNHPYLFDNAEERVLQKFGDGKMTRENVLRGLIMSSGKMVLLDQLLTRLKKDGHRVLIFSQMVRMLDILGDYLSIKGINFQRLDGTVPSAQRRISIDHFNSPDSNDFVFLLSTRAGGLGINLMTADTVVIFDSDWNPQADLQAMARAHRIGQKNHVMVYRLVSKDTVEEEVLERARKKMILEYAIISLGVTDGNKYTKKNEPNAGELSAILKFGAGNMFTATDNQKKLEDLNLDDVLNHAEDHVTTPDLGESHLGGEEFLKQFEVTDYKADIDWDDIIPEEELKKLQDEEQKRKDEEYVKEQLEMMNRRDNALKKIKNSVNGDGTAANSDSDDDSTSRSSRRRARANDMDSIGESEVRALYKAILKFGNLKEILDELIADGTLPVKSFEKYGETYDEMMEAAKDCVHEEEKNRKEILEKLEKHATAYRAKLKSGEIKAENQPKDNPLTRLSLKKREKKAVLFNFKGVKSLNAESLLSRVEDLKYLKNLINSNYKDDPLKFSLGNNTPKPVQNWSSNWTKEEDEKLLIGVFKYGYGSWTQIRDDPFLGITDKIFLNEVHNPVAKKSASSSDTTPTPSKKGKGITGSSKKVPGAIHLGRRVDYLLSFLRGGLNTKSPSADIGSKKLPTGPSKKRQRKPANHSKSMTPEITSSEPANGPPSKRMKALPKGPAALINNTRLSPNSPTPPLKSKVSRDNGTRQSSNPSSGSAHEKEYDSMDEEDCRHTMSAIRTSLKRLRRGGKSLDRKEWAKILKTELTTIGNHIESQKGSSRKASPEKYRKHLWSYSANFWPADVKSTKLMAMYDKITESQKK
Chain of Protein translocase subunit SecA (Escherichia coli (strain K12)) (P10408 whole entry): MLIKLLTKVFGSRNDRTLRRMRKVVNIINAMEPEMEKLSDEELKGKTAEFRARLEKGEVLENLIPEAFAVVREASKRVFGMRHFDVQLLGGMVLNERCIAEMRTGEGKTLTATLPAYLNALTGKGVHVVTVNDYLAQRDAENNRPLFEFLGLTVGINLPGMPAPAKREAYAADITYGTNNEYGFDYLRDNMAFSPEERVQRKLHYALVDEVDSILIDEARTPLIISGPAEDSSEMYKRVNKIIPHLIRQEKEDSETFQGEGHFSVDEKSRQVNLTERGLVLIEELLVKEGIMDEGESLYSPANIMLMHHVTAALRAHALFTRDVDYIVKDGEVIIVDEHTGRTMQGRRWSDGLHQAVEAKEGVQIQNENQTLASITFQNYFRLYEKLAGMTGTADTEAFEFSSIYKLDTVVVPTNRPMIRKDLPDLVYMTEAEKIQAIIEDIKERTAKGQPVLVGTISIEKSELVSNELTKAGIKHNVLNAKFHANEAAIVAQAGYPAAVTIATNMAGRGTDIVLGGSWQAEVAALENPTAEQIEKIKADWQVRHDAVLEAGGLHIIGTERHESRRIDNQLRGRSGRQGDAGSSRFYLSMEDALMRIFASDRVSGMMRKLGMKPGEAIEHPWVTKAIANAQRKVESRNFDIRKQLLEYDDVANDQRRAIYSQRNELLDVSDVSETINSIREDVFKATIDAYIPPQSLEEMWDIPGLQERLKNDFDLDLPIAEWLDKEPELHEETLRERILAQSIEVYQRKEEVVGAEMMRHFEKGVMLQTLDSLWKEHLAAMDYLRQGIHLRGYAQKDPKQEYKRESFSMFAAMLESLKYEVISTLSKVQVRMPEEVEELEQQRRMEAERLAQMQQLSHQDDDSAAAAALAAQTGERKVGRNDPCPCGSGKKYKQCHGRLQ

As for `CC(=O)N(Cc1noc(C2CC2)n1)C1CCN(Cc2cccnc2)C1` (stereo unspecified), the Percent Effect was -2.68% in assay [1]; 13.5% in [2]; -6.59% in assay [3]; 0.785% in [4]; -1.76% in the assay with Trypanosoma cruzi; -0.185% in assay [5]. For the same compound, the Percent Effect in assay [6] was 2.51%; in the assay filed under Homo sapiens, 12.5%; in assay [7], 4.95%; in [8], 18.3%; in [9] it was -7.09%.
Regarding `CC(C)Nc1nc2c(cc1C(=O)N(C)C)CCNCC2`, the Percent Effect is -4.01% in [1]; 16% in [2]; 4.22% in assay [3]; 9.77% in [4]; -0.772% in the assay on Trypanosoma cruzi; -24.6% in assay [5]. Besides, the Percent Effect was 5.47% in assay [6]; -7.58% in the assay listed under Homo sapiens; 0% in assay [7]; -7.5% in assay [8]; -4.61% in [9].
Turning to `O=C(Cc1c[nH]c2ccccc12)N1CCN(C(=O)c2ccoc2)CC1`, the Percent Effect is -2.06% in assay [1]; 13.2% in assay [2]; 1.95% in assay [3]; -3.58% in assay [4]; 0.487% in the assay with Trypanosoma cruzi; 14.2% in assay [5]. Besides, the Percent Effect in assay [6] is 12.9%; in the assay listed under Homo sapiens it was 21.1%; in assay [7] it was 7.45%; in assay [8], 18.2%; in assay [9], -2.68%.
Turning to `CC(=O)c1cc(CC(=O)NCc2c(F)cccc2F)cs1`, the Percent Effect in assay [1] was 2.08%; in assay [2], 5.41%; in assay [3], -0.986%; in assay [4], 2.88%; in the assay on Trypanosoma cruzi it was 4.44%; in assay [5], 10.5%. The Percent Effect worked out at 2.76% in assay [6]; 17.2% in the assay listed under Homo sapiens; 0.529% in assay [7]; 7.32% in assay [8]; 0.311% in [9].
As for `O=C1NCCN1C1CCN(CCc2cccs2)CC1`, the Percent Effect is -7% in assay [1]; 18.2% in [2]; -1.15% in assay [3]; -8.84% in assay [4]; 5.78% with Trypanosoma cruzi; -3.16% in [5]. The Percent Effect was 17.5% in [6]; 2.25% in the assay filed under Homo sapiens; 5.71% in [7]; 23.5% in [8]; -17.6% in assay [9].
On to `CN(C)c1ncnc2c1CCN(CC1CCCC1)CC2`, for which the Percent Effect in [1] is -3.48%; in assay [2] it was 5.41%; in assay [3] it was 5.95%; in [4], -2.79%; in the assay on Trypanosoma cruzi, -3.81%; in [5], -4.14%. Further, the Percent Effect in [6] was 15.1%; in the assay filed under Homo sapiens, -8.91%; in assay [7] it was 4.32%; in assay [8], 15.4%; in assay [9], 1.8%.
For the compound `CC(NC(=O)NCCCOC1CCCCC1)c1nncn1C` (stereo unspecified), the Percent Effect in assay [1] was -0.354%; in assay [2], 2.7%; in [3] it was -2.09%; in assay [4] it was 21.6%; in the assay with Trypanosoma cruzi, 4.18%; in assay [5], -1.29%. For the same compound, the Percent Effect in assay [6] was 16.2%; in the assay listed under Homo sapiens, 5.68%; in assay [7] it was 3.96%; in assay [8] it was 25.6%; in assay [9], -7.07%.
In the case of `CCOc1ccccc1C(=O)NS(=O)(=O)c1ccc2c(c1)OCCCO2`, the Percent Effect in [1] was -5.62%; in assay [2] it was 5.26%; in assay [3], -3.19%; in assay [4], 0.997%; with Trypanosoma cruzi, 3.08%; in assay [5] it was -3.24%. In addition, the Percent Effect in assay [6] is 8.04%; in the assay listed under Homo sapiens, 7.05%; in assay [7] it was -29.1%; in assay [8], -21%; in assay [9], -8.5%.
With `O=C(CCc1c[nH]cn1)N1CC[C@@H](c2ccc3ccccc3c2)[C@H](O)C1`, the Percent Effect in assay [1] was -5.41%; in assay [2], 10.7%; in assay [3] it was -4.75%; in assay [4], 24.9%; in the assay on Trypanosoma cruzi, 5.16%; in assay [5], 8.85%. In addition, the Percent Effect was found to be 9.77% in assay [6]; 15.3% in the assay listed under Homo sapiens; 7.1% in assay [7]; 13.6% in [8]; 106% in [9].
For `Cn1cc(CN2CCCn3cnc(COCC4CC4)c3C2)cn1`, the Percent Effect in assay [1] is -4.51%; in [2] it was 8%; in assay [3], -1.37%; in [4] it was 1.51%; with Trypanosoma cruzi, 6.95%; in assay [5] it was -55.7%. Moreover, the Percent Effect in assay [6] is 7.69%; in the assay filed under Homo sapiens it was -4.29%; in [7], 4.17%; in assay [8], 15%; in [9], -7.64%.
As to `COCCNC(=O)c1sc(Nc2ccc(Cl)cn2)nc1C`, the Percent Effect is -1.6% in [1]; 20% in [2]; -8.36% in assay [3]; 6.95% in [4]; 0.589% in the assay on Trypanosoma cruzi; -3.7% in assay [5]. The Percent Effect in [6] is 17.2%; in the assay filed under Homo sapiens it was 5.99%; in assay [7], 6.35%; in assay [8] it was 10.3%; in assay [9] it was -10.7%.

Values taken from ChEMBL document CHEMBL3988442, “University of Dundee, Small-Polar-MMV Screening Library” (2021).
